Screens as filed in PubChem.
In the library only some 11% were active in any assay of this set; here they are far more common.
BAZ2B block = qHTS Assay for Inhibitors of BAZ2B | Bromodomain adjacent to zinc finger domain protein 2B (Homo sapiens), Q9UIF8 | AlphaScreen BAZ2B-H3K14Ac peptide displacement | Potency, µM (highest dose often 114 µM), for the others: top-dose activity change, negative = inhibition, usual class: inhibitors | 360,000 tested, 4.4% active | AID 504333, 2011; note: % is set by controls: 0 for no effect and ±100 for the full control effect; nearly all actives have a fitted effect of over 60% in size
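Protein-peptide AlphaScreen: BAZ2B 50 nM, b-H3K14Ac 50 nM, 1x PBS pH 7.4 + 0.01% Tween-20. Preincubation 30 min RT; cpd 30 min RT (top 110 uM); beads 20 min RT, light-protected.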
PLK1 PBD block = qHTS for Inhibitors of PLK1-PDB (polo-like kinase 1 - polo-box domain): Primary Screen; Plk1 PBD binding of FITC phosphopeptide, fluorescence polarization; Potency, µM, for the others: max response, negative = inhibition, hits mostly inhibitors; 360,000 tested, 2.8% active; note: series mostly up to about 57 µM; % is set by controls: 0 for no effect and ±100 for the full control effect; nearly all actives have a fitted effect of over 65% in size
VDR inhibitor = Inhibitors of the vitamin D receptor (VDR): qHTS. Vitamin D3 receptor (Homo sapiens), P11473. VDR-SRC2-3 peptide fluorescence polarization, 2 h. Potency, µM, for the others: max response, negative = inhibition, actives largely listed as inhibitors. 400,000 tested, 0.93% active; note: % is set by controls: 0 for no effect and ±100 for the full control effect
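Fluorescence polarization assay of small-molecule disruption of VDR binding to coregulator peptide SRC2-3. Compounds and controls pin-transferred, then read after 2 h incubation at ambient room temperature.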
JMJD2A Tudor inh = qHTS Assay for Inhibitors of JMJD2A-Tudor Domain; 390,000 tested, 4.4% active; AlphaScreen JMJD2A-Tudor / H3K4me3 peptide binding; Potency, µM (top dose mostly 114 µM), for the others: top-dose activity change, negative = inhibition, hits mostly inhibitors; note: % is set by controls: 0 for no effect and ±100 for the full control effect; nearly all actives have a fitted effect of over 50% in size
Target sequence (O75164 whole entry, looked up, the tested form may be a part): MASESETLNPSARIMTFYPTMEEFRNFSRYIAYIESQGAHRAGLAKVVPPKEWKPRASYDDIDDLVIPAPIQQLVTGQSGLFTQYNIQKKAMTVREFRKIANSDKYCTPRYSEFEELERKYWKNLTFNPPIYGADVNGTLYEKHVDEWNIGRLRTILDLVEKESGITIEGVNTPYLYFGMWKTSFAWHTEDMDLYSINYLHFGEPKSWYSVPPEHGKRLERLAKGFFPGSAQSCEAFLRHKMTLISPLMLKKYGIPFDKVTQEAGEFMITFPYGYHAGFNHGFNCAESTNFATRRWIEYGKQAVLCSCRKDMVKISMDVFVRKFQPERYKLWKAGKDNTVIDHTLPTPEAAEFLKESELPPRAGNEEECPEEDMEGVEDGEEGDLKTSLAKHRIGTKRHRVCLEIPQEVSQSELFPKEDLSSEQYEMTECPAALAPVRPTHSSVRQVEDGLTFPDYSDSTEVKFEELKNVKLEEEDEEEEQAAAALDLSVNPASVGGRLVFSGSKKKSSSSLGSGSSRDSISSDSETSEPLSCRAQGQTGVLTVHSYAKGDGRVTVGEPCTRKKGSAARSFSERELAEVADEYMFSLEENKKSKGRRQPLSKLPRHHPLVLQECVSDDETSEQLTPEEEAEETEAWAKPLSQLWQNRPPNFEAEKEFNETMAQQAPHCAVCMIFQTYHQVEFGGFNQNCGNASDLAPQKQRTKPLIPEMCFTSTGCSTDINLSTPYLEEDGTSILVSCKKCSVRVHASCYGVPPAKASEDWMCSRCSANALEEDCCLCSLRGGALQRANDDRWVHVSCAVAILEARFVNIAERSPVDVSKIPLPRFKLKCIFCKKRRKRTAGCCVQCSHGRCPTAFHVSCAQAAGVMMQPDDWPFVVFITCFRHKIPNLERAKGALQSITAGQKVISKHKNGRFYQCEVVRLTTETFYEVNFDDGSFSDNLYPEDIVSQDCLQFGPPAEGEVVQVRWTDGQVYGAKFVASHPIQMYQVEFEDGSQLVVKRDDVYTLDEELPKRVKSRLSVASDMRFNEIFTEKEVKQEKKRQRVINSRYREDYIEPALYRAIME
HP1b chromo inh = HTS for Inhibitors of HP1-beta Chromodomain Interactions with Methylated Histone Tails; AlphaScreen HP1-beta / biotin-H3K9me3 peptide binding; Potency, µM (series often up to 114 µM), for the others: top-dose activity change, negative = inhibition, usual class: inhibitors; 390,000 tested, 0.56% active; note: nearly all actives have a fitted effect of over 70% in size
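HP1-beta protein (50 nM final) preincubated 30 min at room temperature with biotinylated H3(1-18)K9me3 peptide (50 nM) in PBS pH 7.4, 0.01% Tween-20, then compound added for 30 min. AlphaScreen streptavidin donor/nickel chelate acceptor beads (10 ug/mL final), 30 min dark, luminescence read.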
G9a inh = qHTS Assay for Inhibitors of Histone Lysine Methyltransferase G9a | G9a H3K9 monomethylation, AlphaScreen, 2 h | 350,000 tested, 8.8% active | Potency, µM (doses to about 102 µM), for the others: at the top dose activity, negative = inhibition, actives largely listed as inhibitors | Histone-lysine N-methyltransferase EHMT2 (Homo sapiens), Q96KQ7; note: % is set by controls: 0 for no effect and ±100 for the full control effect; nearly all actives have a fitted effect of over 75% in size
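Using a bead-based AlphaScreen, monomethylated H3K9 product from 2 h room-temperature reactions (G9a 20 nM, peptide 500 nM, SAM 20 uM) was detected with 0.5 ug/mL rabbit anti-H3K9me1 antibody.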
The depositor's hits bear a star; ? = inconclusive; · = no result shown; [ ] = another dose, or the depositor's remark. Calls come from the whole dose curve; as a rule, active = well fitted curve in the direction sought with a large enough effect; inconclusive = small, poorly fitted or top-dose-only effect, or another doubt; inactive = no such curve, though single readings can be large; an effect the other way counts as inactive or inconclusive. Potency is the fitted concentration of half-maximal effect.

SMILES	BAZ2B block	PLK1 PBD block	VDR inhibitor	JMJD2A Tudor inh	HP1b chromo inh	G9a inh
CC(C)CCNC(=O)C1CCN(S(=O)(=O)c2ccc3nc4c(c(C(=O)O)c3c2)CCCCC4)CC1	-20%	-8%	?	-5%	31%	-9%
CC1(C)C(=O)CC[C@@]2(C)[C@H]1CC[C@@]1(C)CC3=C(CC[C@@H]12)[C@@]1(C)CCC(=O)C(C)(C)[C@@H]1CC3	-3%	·	·	·	·	-5%[12.7 µM]
Cc1cccc(C(=O)NC2CCN(S(=O)(=O)c3ccc(F)cc3)CC2)c1	1%	5%	-18%	-9%	26%	·
CCOC(=O)c1cnc(SCC(=O)c2ccccc2)nc1N	·	-23%	?	-20%	3%	28µM*
COc1ccc(C(=O)Nn2c(CCC(=O)O)ccc2-c2ccc(C)cc2)cc1OC	-25%	21µM*	7%	50µM*	-19%	-30%
Oc1ccc(-c2cn3ccccc3n2)cc1	-17%	-3%	9%	-17%	48%	?
Cc1c(C(=O)Nc2cccc(C(F)(F)F)c2)sc2nc3n(c(=O)c12)CCCC3	-1%	·	14%	-14%	43%	3.5µM*
COC(=O)c1c(NC(C)=O)sc2c1CCN(Cc1ccccc1)C2	-5%	-6%	-3%	-20%	30%	·
CN(C)S(=O)(=O)c1cccc(NC(=S)Nc2cc(Cl)cc(Cl)c2)c1	1%	?	-10%	-17%	-11%	?
Cc1cc(C)cc(NC(=O)CSc2nc(CSc3ccc(Cl)cc3)cc(=O)[nH]2)c1	-1%	-8%	14%	-10%	11%	·
Cc1[nH]n(-c2ccccc2)c(=O)c1/C=N/N(C)c1ccccc1	?	-12%	?	?	-17%	13µM*
Cc1ccc(OCC(=O)N/N=C/C=C/c2ccco2)cc1C	?	-7%	-25%	-34%	-19%	40µM*
CC(C)(C)c1nn(-c2ccccc2)c2[nH]c(=O)c(C=O)cc12	-12%	-12%	-1%	0%	47%	?
CSc1ccccc1C(=O)Nc1cc2c(cc1C(=O)O)OCCCO2	-27%	30µM*	-18%	22µM*	1%	2.8µM*
COc1ccccc1NC(=O)Nc1ccc(N2CCOCC2)cc1	-24%	-8%	-10%	?	-1%	32µM*
C#CCOCCOCCOCCNc1nc(N2CCN(C(=O)[C@H](CCCCN)n3cc(CN)nn3)CC2)nc(N2CCN(C(=O)[C@H](CCCCN)n3cc([C@@H](N)CC(N)=O)nn3)CC2)n1	·	-2%	-28%	35µM*	13%	·
Cc1ccc(NC(=O)CSc2nc3c(sc4ccccc43)c(=O)n2CCCC(=O)NC2CCCC2)cc1C	1%	·	-1%	1%	31%	13%[59 µM]
Oc1ccc(-c2cn3ccccc3n2)cc1O	79µM*	-1%	-26%	25µM*	?	2µM*
CCn1c(/C=C/c2c[nH]c3ccccc23)nc2ccccc2c1=O	-5%	21µM*	-13%	56µM*	-3%	2%
CCOc1ccc(CC(=O)NCCc2csc(-c3ccc(C(F)(F)F)cc3)n2)cc1	-8%	·	10%	-8%	8%[57 µM]	-2%[59 µM]
Cc1ccc(NS(=O)(=O)c2cc([N+](=O)[O-])ccc2NNC(=S)Nc2cccc(Cl)c2)c(C)c1	20µM*	?	-29%	?	?	16µM*
Cc1ccc(-c2nc3cnccn3c2Nc2ccc3c(c2)OCO3)o1	50µM*	-19%	-19%	?	-17%	32µM*
COc1ccc2c(c1)-c1c(sn(-c3ccccc3)c1=S)C(C)(C)N2	8.9µM*	-6%	6%	40µM*	?	28µM*
CC(C)CC(N=Cc1c(O)c2ccccc2oc1=O)C(=O)O (stereo not given)	-19%	-4%	16%	1%	35%	-33%
CC(C)(C)c1ccccc1OCCCCN1CCCC1	0%	-1%	-7%	-6%	33%	-8%
SMILES	BAZ2B block	PLK1 PBD block	VDR inhibitor	JMJD2A Tudor inh	HP1b chromo inh	G9a inh
COc1ccc(S(=O)(=O)/N=C2/C=CC(=O)C(C)=C2C)cc1	-8%	24µM*	?	-35%	?	?
C#CCOCCOCCOCCNc1nc(N2CCN(C(=O)[C@H](CCCCN)n3cc(CN)nn3)CC2)nc(N2CCN(C(=O)[C@H](CO)n3cc([C@@H](N)C(C)C)nn3)CC2)n1	·	-16%	-7%	-32%	46%	·
CCOCCCn1c(=S)[nH]c2cc(C(=O)NCC(OC)OC)ccc2c1=O	?	-14%	8%	-18%	48%	25µM*
Cc1ccc(S(=O)(=O)N2[C@@H](c3ccc(Cl)c(Cl)c3)C(C(=O)O)=C[C@H]2CC2CCCC2)cc1	·	21µM*	-28%	89µM*	12%	·
COc1ccccc1-c1cc2nc(C)c(CCC(=O)NCc3ccco3)c(C)n2n1	-9%	-17%	-12%	?	13%	50µM*
CCCc1cc(=O)oc2cc(C)c(CN3CCCC3)c(O)c12	13µM*	?	-4%	50µM*	-14%	89µM*
[O-]/C(=C(\C(=S)Nc1ccc(SC(F)F)cc1)[n+]1ccccc1)c1ccc(Cl)cc1Cl	?	-4%	1%	?	-6%	35µM*
CCN(Cc1nc(-c2cccc(C)c2)no1)S(=O)(=O)c1ccc(C)cc1	60%	·	3%	53%	98%	59%[59 µM]
N#Cc1c(-c2ccccc2)cc(-c2cccs2)nc1SCC(=O)O	-5%	27µM*	?	-13%	4%	8.9µM*
CN(CC(=O)Nc1cccc(F)c1)C(=O)CNS(=O)(=O)c1ccc(N(C)C)c([N+](=O)[O-])c1	71µM*	15µM*	?	?	-12%	50µM*
CCCN(CCC)C1=CC(=[N+]2CCCC2)CC(C)(C)C1	-13%	-11%	-1%	?	-14%	1.8µM*
CCCN1CCc2c(sc(NC(=O)CCS(=O)(=O)c3ccccc3)c2C(N)=O)C1	-17%	-8%	-12%	-10%	-6%	?
CC/C(=C\C1CCCCC1)C(NP(=O)(c1ccccc1)c1ccccc1)c1ccccc1 (stereo not given)	-34%	2%	-5%	?	0%	?
COc1cc(-c2nc3sccn3c2Nc2c(C)cccc2C)ccc1O	12%	·	?	56µM*	?	8%[59 µM]
CCOC(=O)C1C(=O)C(C(C)=O)C(=O)CC1CC(C)SCC (stereo not given)	-9%	-5%	48%	89µM*	-2%	?
CCOC(=O)c1c(N)sc(C(=O)N(C)C)c1C	10%	-13%	7%	5%	5%	-29%[59 µM]
Cc1ccc(C2(CCNS(=O)(=O)c3ccc(C)cc3)CCOC(C(C)C)C2)cc1 (stereo not given)	-15%	-4%	-18%	0%	39%	-2%[59 µM]
CCOC(=O)c1ccc2c(c1)C1C=CCC1C(C(=O)O)N2 (stereo not given)	6.3µM*	·	·	·	·	3.2µM*
